Each structure is given as a SMILES string. Where “and” joins values, the source holds several entries; their conditions need not be identical. Identical values can stand only once. Out of some 6,400 compounds screened, about 610 (9.5%) were called active. Rule as the data show it: active = activity change below about -70%; inconclusive = no clear call, values can overlap the other calls; inactive = above that. What follows is part of a selection rich in actives, with near analogues and random picks from the rest. A structure can be active in one record and inactive in another.

The test can be described thus: Toxoplasma gondii ME49Luc growth in HeLa cells, luciferase, no IFN-y, primary screen (AID 1259421). Particulars: T. gondii ME49Luc in HeLa, 72 h, stronger effect = lower value, concentration not given here.
`NCCc1cccc(O)c1`: the activity change, negative = inhibition is -9.36% (inactive).
The same measure for `CCN[C@@H](C)Cc1cccc(C(F)(F)F)c1`: 3.99% (inactive); for `CC(N)Cn1ccc2cc(F)c(Cl)cc21` (stereo not given): 4.63% (inactive).
For `CC(C)(C)NCC(O)c1ccc(O)cc1Cl` (stereo not given), the activity change, negative = inhibition was -2.47% (inactive).
Consider `C[C@]12CCC(=O)C=C1CC[C@@H]1[C@@H]2C(=O)C[C@]2(C)C(=O)CC[C@@H]12`, for which the activity change, negative = inhibition was 8.66% (inactive).
As to `CC(=O)OCC1=C(C(=O)O)N2C(=O)[C@@H](NC(=O)CCCC(N)C(=O)O)C2SC1.[Zn]` (stereo not given in full), the activity change, negative = inhibition is 20.4% (inactive).
On to `Cc1nccc2c1[nH]c1ccccc12`, for which the activity change, negative = inhibition was 1.21% (inactive).
The same measure for `Cc1ccc2c(c1)C1(CCN(CCc3nc(-c4ccccc4)oc3C)CC1)OC(=O)N2`: 0.534% (inactive) and -16.6% (inactive); for `CN(C(=O)Cc1ccc(Cl)c(Cl)c1)[C@H](CN1CCCC1)c1ccccc1`: 8.8% (inactive) and 17.5% (inactive); for `CCN(CC)Cc1nccn1-c1ccc([N+](=O)[O-])cc1C(=O)c1ccccc1Cl`: -2.08% (inactive).
In the case of `Oc1ccc2c3c1OC1c4c(c5ccccc5n4Cc4ccccc4)CC4(O)C(C2)N(CC2CC2)CCC314` (stereo not given) it was -1.02% (inactive); in that of `C#C[C@]1(O)CC[C@H]2[C@@H]3CCC4=CC(=O)CCC4=C3C=C[C@@]21CC`, -82.3% (active).
As to `C1CN2CCC1CC2`, the activity change, negative = inhibition is 14.5% (inactive).
Regarding `CCCC1CC2=CC(=O)CCC2(C)C2CCC3(C)C(CCC3(O)CCC(=O)O)C12` (stereo not given), the activity change, negative = inhibition was 13% (inactive).
In the case of `C[C@H]1CN(Cc2ccc(CC(=O)N3CCC(Nc4cccc(F)c4)CC3)cc2)CCN1` it was 4.86% (inactive); in that of `O=C(O)CCCOc1ccc(Cl)cc1Cl`, 9.07% (inactive).
The same measure for `CC1(C)C(=O)N(c2ccc(C#N)c(C(F)(F)F)c2)C(=O)N1CCCCO`: 4.23% (inactive).
With `CCc1cccc(CC)c1NC1=NCCN1`, the activity change, negative = inhibition is 5.66% (inactive).
In the case of `N#CC(C#N)=NNc1cccc(Cl)c1` it was 9.63% (inactive).
Regarding `C=CCN1CC[C@]2(C)c3cc(O)ccc3CC1[C@@H]2C`, the activity change, negative = inhibition is 17.7% (inactive).
For the compound `CN1[C@@H]2CC[C@H]1CC(OC(=O)N1Cc3ccccc3NC1=O)C2` (stereo not given in full), the activity change, negative = inhibition is 15% (inactive) and 8.45% (inactive).
As for `C[C@]12CCC3C(CC[C@]4(O)C[C@@H](O)CC[C@]34C=O)[C@@]1(O)CCC2C1=CC(=O)OC1` (stereo not given in full), the activity change, negative = inhibition is -72.5% (active) and -88.8% (active).
With `COc1cc2c(cc1OC)-c1c(oc3c4c(ccc3c1=O)OC(C(C)C)C4)CO2` (stereo not given), the activity change, negative = inhibition is 16.2% (inactive).
The same measure for `CC(C)NCC(O)c1ccc(N)c(C#N)c1` (stereo not given): 11.6% (inactive) and -5.38% (inactive).
In the case of `O=C(O)COc1ccc(Cl)cc1Cl`, the activity change, negative = inhibition is 5.11% (inactive).
In the case of `Fc1cc(F)c2c(c1)[C@H]1C=CC[C@H]1C(c1cccnc1)N2` (stereo not given in full) it was -75.5% (active); in that of `COc1cccc2c1C(=O)c1c(O)c3c(c(O)c1C2=O)C[C@@](O)(C(=O)CO)C[C@@H]3O[C@H]1C[C@H](N2CCO[C@H](OC)C2)[C@H](O)[C@H](C)O1`, -77.1% (active); in that of `CC(C)(C)OC(=O)c1ncn2c1[C@@H]1CCCN1C(=O)c1c(Br)cccc1-2`, 6.65% (inactive).
Regarding `C[C@]12CCC(=O)C=C1CCC1C2CC[C@@]2(C)C1CC[C@@H]2O` (stereo not given in full), the activity change, negative = inhibition is -78.3% (active) and -86.2% (active).
Regarding `CC[C@H]1CN2CCC1C[C@@H]2[C@@H](O)c1ccnc2ccc(OC)cc12` (stereo not given in full), the activity change, negative = inhibition is 14.8% (inactive) and 8.86% (inactive).
Take `Cl/C=C\C[N+]12CN3CN(CN(C3)C1)C2`: the activity change, negative = inhibition was 5.98% (inactive).
Regarding `CC(=O)Oc1ccc(Cl)c2cccnc12`, the activity change, negative = inhibition was -3.09% (inactive).
The same measure for `CCN(CC)CCOC(=O)C(C)(c1ccccc1)c1ccccc1`: 15.3% (inactive); for `COc1ccc2c(c1OC)C(=O)O[C@@H]2[C@H]1c2cc3c(cc2CCN1C)OCO3`: 2.97% (inactive).
In the case of `CN1C(=O)CCS(=O)(=O)C1c1ccc(Cl)cc1` (stereo not given) it was 18% (inactive) and -3.16% (inactive).
`C[C@]12CC/C(=N\OCCN)C[C@@H]1C(=O)C[C@@H]1[C@@H]2CC[C@]2(C)C(=O)CC[C@@H]12`: the activity change, negative = inhibition was 14.1% (inactive).
With `CC(Cc1ccc(O)cc1)NCC(O)c1cc(O)cc(O)c1` (stereo not given), the activity change, negative = inhibition was -70.6% (active) and 10.9% (inactive).
In the case of `O=C1NC(=O)c2c1c1c3ccccc3[nH]c1c1[nH]c3ccccc3c21` it was -28.7% (inactive) and -11.9% (inactive); in that of `C[C@]12CC[C@H]3[C@@H](CCC4=CC(=O)CC[C@@]43C)[C@@H]1CC[C@H]2O`, 8.39% (inactive).
On to `CN1CCc2cc3c(cc2C1[C@@H]1OC(=O)c2c1ccc1c2OCO1)OCO3` (stereo not given in full), for which the activity change, negative = inhibition was 8.11% (inactive).
`CC(=O)[O][Hg][c]1ccccc1`: the activity change, negative = inhibition is -50.7% (inactive).
In the case of `c1ccc(CC(c2ccccc2)N2CCCCC2)cc1` (stereo not given) it was 9.17% (inactive) and 15.7% (inactive); in that of `COc1cc([C@@H]2c3cc4c(c(O)c3C[C@H]3COC(=O)[C@@H]32)OCO4)cc(OC)c1OC`, -71.9% (active); in that of `CNC(=O)Oc1ccccc1OC(C)C`, 12.8% (inactive).
For the compound `C#CC1(O)CCC2C3CCC4=CC(=O)CCC4(C)C3CCC21C` (stereo not given), the activity change, negative = inhibition is -6.31% (inactive) and -17.5% (inactive).
In the case of `C[C@]1(O)CC[C@H]2[C@@H]3CCC4=CC(=O)CC[C@]4(C)[C@@]3(F)[C@@H](O)C[C@@]21C` it was 2.26% (inactive); in that of `CCCCC/C=C\C/C=C\C/C=C\C/C=C\CCCC(=O)NCCO`, 34.9% (inactive); in that of `CC(C)[C@]12O[C@H]1[C@@H]1O[C@]13[C@]1(O[C@H]1C[C@H]1C4=C(CC[C@@]13C)C(=O)OC4)[C@@H]2O`, -86.5% (active).
The same measure for `CN1C(=O)C(O)N=C(c2ccccc2)c2cc(Cl)ccc21` (stereo not given): 18.5% (inactive); for `C[C@]12CC[C@H](O)C[C@H]1CC[C@@H]1[C@@H]2C[C@@H](O)[C@]2(C)[C@@H](C3=CC(=O)OC3)CC[C@]12O`: -93.5% (active); for `C[C@]12CC[C@H]3[C@@H](CC[C@@]45O[C@@H]4C(=O)C(C#N)C[C@]35C)[C@@H]1CC[C@@H]2O` (stereo not given in full): 6.81% (inactive).
As for `CCCCC1(C2CCCC2)Cc2cc(OCCCC(=O)O)c(Cl)c(Cl)c2C1=O` (stereo not given), the activity change, negative = inhibition is -6.67% (inactive).
The same measure for `C[C@@H]1O[C@@H](O[C@@H]2C=C3CCC4C(CC[C@]5(C)[C@@H](c6ccc(=O)oc6)CC[C@]45O)[C@@]3(C)CC2)C(O)C(O)[C@H]1O` (stereo not given in full): -85.7% (active); for `CC(C)=CC1C(C(=O)OCc2coc(Cc3ccccc3)c2)C1(C)C` (stereo not given): 19.4% (inactive).
`CN[C@@H](C)[C@H](O)c1ccccc1`: the activity change, negative = inhibition is -0.966% (inactive).
In the case of `C=C1CCC2(O)C3Cc4ccc(O)c5c4C2(CCN3CC2CC2)C1O5` (stereo not given) it was 12.3% (inactive); in that of `FC(F)(F)c1cccc(C2=CCN(CCc3ccc4ccccc4c3)CC2)c1`, 10.1% (inactive) and 11.9% (inactive); in that of `Clc1ccc(C23CNCC2C3)cc1Cl` (stereo not given), 6.45% (inactive).
Regarding `COc1ccc(/C=C/C(=O)CC(=O)/C=C/c2ccc(OC)c(OC)c2)cc1OC`, the activity change, negative = inhibition was 2.29% (inactive).
On to `Cc1o[nH]c(=O)c1CC(N)C(=O)O` (stereo not given), for which the activity change, negative = inhibition is 3.8% (inactive).
On to `CCCN1CCO[C@H]2c3cc(O)ccc3OC[C@@H]21`, for which the activity change, negative = inhibition was -9.29% (inactive).
The same measure for `c1ccc2c(c1)[I+]c1ccccc1-2`: -67.1% (inactive) and -88.6% (active); for `CC(C)(C)CC(C)(C)c1ccc(O)cc1`: 5.73% (inactive).
In the case of `O=C1CC2OCC=C3CN4CC[C@]56c7ccccc7N1C5[C@H]2[C@H]3CC46` (stereo not given in full) it was 15.9% (inactive) and 2.19% (inactive); in that of `Oc1ccc2c3c1OC1c4oc5ccccc5c4CC4(O)C(C2)N(CC2CC2)CCC314` (stereo not given), -19.3% (inactive).
Consider `CC(=O)Oc1ccc(/C=C/c2cc(OC(C)=O)cc(OC(C)=O)c2)cc1`, for which the activity change, negative = inhibition is 11.4% (inactive).
For `O=c1oc2ccccc2c(O)c1Cc1c(O)c2ccccc2oc1=O`, the activity change, negative = inhibition is -3.14% (inactive) and 12.5% (inactive).
The same measure for `CN1C2CCC1CC(OC(=O)c1cc(Cl)cc(Cl)c1)C2` (stereo not given): -1.24% (inactive) and 2.27% (inactive).
In the case of `CC1(C)CC[C@]2(C(=O)O)CC[C@]3(C)[C@H](C(=O)C=C4[C@@]5(C)C=C(C#N)C(=O)C(C)(C)[C@@H]5CC[C@]43C)[C@@H]2C1` it was -98.8% (active); in that of `Cc1ncc(CNC(=O)N(CCCl)[NH2+][O-])c(N)n1`, 18.6% (inactive).

(Values after PubChem BioAssay AID1259421 (Broad Institute, 2018).)
